Reference: PubChem BioAssay (Tox21)
Results filed as inconclusive are left out. Entries that show only a call come without a potency. Some compounds were tested as several samples or in several runs, with calls that do not always agree. Active and inactive are the calls of the source. Calls follow the shape of the dose curve; as a rule, active = well fitted curve in the direction sought with a large enough effect in the repeat runs; inconclusive = weak or mixed curves; inactive = no such curve, though single readings can be large; an effect the other way counts as inactive or inconclusive.

Assays:
[1] = A CellTox Green Cytotoxicity Assay to monitor cytotoxicity in HEK293 cells - 40 hour (AID 1224871); also: nearly all actives have a fitted effect of over 45% in size; also: potency is read from the fitted curve at half-maximal effect
Outline: (§1)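 Each value comes from one timepoint of a single continuous run in which HEK293 cells with CellTox Green were exposed to compound for up to 40 h at 37 C, dye fluorescence rising with cell death.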

[2] = qHTS RealTime-Glo MT Cell Viability Assay in HEK293 cells - 16 hour (AID 1224872); also: nearly all actives have a fitted effect of over 50% in size; also: potency is read from the fitted curve at half-maximal effect
Outline: (§2)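 Homogeneous bioluminescent viability format in HEK293 cells (600 cells/well). Following 5 h at 37 C/5% CO2, 23 nL compound was pintooled; the signal was measured repeatedly during 40 h incubation.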

[3] = qHTS RealTime-Glo MT Cell Viability Assay in HepG2 cells - 8 hour (AID 1224873); also: nearly all actives have a fitted effect of over 55% in size
Outline: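 HepG2 cells mixed with RealTime-Glo MT reagents (NanoLuc plus cell-permeant prosubstrate) were seeded at 600 cells/well, incubated 5 h at 37 C/5% CO2, then pinned with compounds in DMSO; nonlytic luminescence tracked viability during 40 h treatment.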

[4] = qHTS RealTime-Glo MT Cell Viability Assay in HEK293 cells - 40 hour (AID 1224874); details: RealTime-Glo luminescence; max response: stronger effect = lower value; also: nearly all actives have a fitted effect of over 50% in size
Outline: (§3)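 qHTS format; HEK293 cells with NanoLuc/prosubstrate reagent, 37 C/5% CO2 for 5 h pre-dosing; compounds 23 nL in DMSO; luminescence at each time point reflects viable cells.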

[5] = A CellTox Green Cytotoxicity Assay to monitor cytotoxicity in HEK293 cells - 24 hour (AID 1224875); also: series mostly up to about 77 µM; nearly all actives have a fitted effect of over 45% in size
Outline: as §1

[6] = A CellTox Green Cytotoxicity Assay to monitor cytotoxicity in HepG2 cells - 16 hour (AID 1224876); also: nearly all actives have a fitted effect of over 45% in size
Outline: (§4)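 Continuous culture of HepG2 cells with a membrane-impermeant DNA dye; rising fluorescence marks dead cells. Compound exposure lasted up to 40 h at 37 C, with reads every 8 h from 0 h.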

[7] = qHTS RealTime-Glo MT Cell Viability Assay in HepG2 cells - 32 hour (AID 1224877); also: nearly all actives have a fitted effect of over 55% in size
Outline: (§5)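 Cell number in HepG2 cultures estimated from NanoLuc luminescence generated by metabolic reduction of a prosubstrate by living cells. The homogeneous, nonlytic format allowed repeated reads at 0, 8, 16, 24, 32 and 40 h of compound exposure.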

[8] = A CellTox Green Cytotoxicity Assay to monitor cytotoxicity in HepG2 cells - 40 hour (AID 1224879); also: nearly all actives have a fitted effect of over 40% in size
Outline: as §4

[9] = qHTS RealTime-Glo MT Cell Viability Assay in HEK293 cells - 0 hour (AID 1224880); also: top concentration of the series differs between compounds; nearly all actives have a fitted effect of over 45% in size
Outline: as §3

[10] = A CellTox Green Cytotoxicity Assay to monitor cytotoxicity in HEK293 cells - 32 hour (AID 1224881); also: nearly all actives have a fitted effect of over 40% in size; also: potency is read from the fitted curve at half-maximal effect
Outline: as §1

[11] = A CellTox Green Cytotoxicity Assay to monitor cytotoxicity in HepG2 cells - 0 hour (AID 1224882); also: nearly all actives have a fitted effect of over 35% in size
Outline: as §4

[12] = A CellTox Green Cytotoxicity Assay to monitor cytotoxicity in HEK293 cells - 8 hour (AID 1224884); also: nearly all actives have a fitted effect of over 35% in size
Outline: as §1

[13] = qHTS RealTime-Glo MT Cell Viability Assay in HepG2 cells - 16 hour (AID 1224885); also: nearly all actives have a fitted effect of over 50% in size
Outline: as §5

[14] = qHTS RealTime-Glo MT Cell Viability Assay in HEK293 cells - 24 hour (AID 1224886); also: nearly all actives have a fitted effect of over 50% in size; also: potency is read from the fitted curve at half-maximal effect
Outline: as §2

[15] = qHTS RealTime-Glo MT Cell Viability Assay in HEK293 cells - 8 hour (AID 1224887); also: nearly all actives have a fitted effect of over 50% in size; also: potency is read from the fitted curve at half-maximal effect
Outline: as §3

[16] = A CellTox Green Cytotoxicity Assay to monitor cytotoxicity in HEK293 cells - 16 hour (AID 1224888); also: nearly all actives have a fitted effect of over 35% in size
Outline: as §1

[17] = qHTS RealTime-Glo MT Cell Viability Assay in HepG2 cells - 0 hour (AID 1224889); also: nearly all actives have a fitted effect of over 50% in size
Outline: as §5

[18] = A CellTox Green Cytotoxicity Assay to monitor cytotoxicity in HepG2 cells - 8 hour (AID 1224890); also: nearly all actives have a fitted effect of over 45% in size
Outline: as §4

[19] = A CellTox Green Cytotoxicity Assay to monitor cytotoxicity in HepG2 cells - 32 hour (AID 1224883); also: nearly all actives have a fitted effect of over 50% in size
Outline: as §4

[20] = A CellTox Green Cytotoxicity Assay to monitor cytotoxicity in HepG2 cells - 24 hour (AID 1224878); also: nearly all actives have a fitted effect of over 45% in size
Outline: as §4

SMILES | Potency [1] | Potency [2] | outcome [3] | max response [4] | Potency [5] | Potency [6] | Potency [7] | Potency [8] | outcome [9] | Potency [10] | outcome [11] | Potency [12] | Potency [13] | Potency [14] | Potency [15] | Potency [16] | outcome [17] | Potency [18] | Potency [19] | Potency [20]
Cc1cccc2sc3nncn3c12 | inactive | inactive | inactive | 22% (inactive) | inactive | inactive | inactive | inactive | inactive | inactive | inactive | inactive | inactive | inactive | inactive | inactive | inactive | inactive |  | 
CCSC(=O)Cl | inactive | inactive | inactive | 15.5% (inactive) | inactive | inactive | inactive | inactive | inactive | inactive | inactive | inactive | inactive | inactive | inactive |  | inactive |  | inactive | 
S=C=S | inactive | inactive | inactive | 6.94% (inactive) | inactive | inactive | inactive | inactive | inactive | inactive | inactive |  | inactive | inactive | inactive | inactive | inactive | inactive | inactive | 
COc1cccc(C=O)c1 | inactive | inactive | inactive | -0.107% (inactive) | inactive | inactive | inactive | inactive | inactive |  | inactive | inactive | inactive | inactive | inactive |  | inactive | inactive | inactive | 
CC(C)(N)Cc1ccc(Cl)cc1 | inactive | inactive | inactive | 6.61% (inactive) | inactive | inactive | inactive | inactive | inactive | inactive | inactive | inactive | inactive | inactive | inactive | inactive | inactive | inactive | inactive | 
CCCCS(=O)(=O)Cl | inactive | inactive | inactive | 6.29% (inactive) | inactive | inactive | inactive | inactive | inactive | inactive | inactive |  |  | inactive | inactive | inactive | inactive |  | inactive | 
ClCC1CO1 (stereo not drawn) | inactive | inactive | inactive | -2.45% (inactive) | inactive | inactive | inactive | inactive | inactive | inactive | inactive | inactive |  | inactive | inactive | inactive | inactive | inactive | inactive | 
O=c1[nH]c2ccccc2o1 | inactive | inactive | inactive | -0.283% (inactive) | inactive | inactive | inactive | inactive | inactive | inactive | inactive | inactive | inactive | inactive | inactive |  | inactive | inactive | inactive | 
C=C(C)[C@H]1CN[C@H](C(=O)O)[C@H]1CC(=O)O | inactive | inactive | inactive | 0.763% (inactive) | inactive | inactive | inactive | inactive | inactive | inactive | inactive | inactive | inactive | inactive | inactive | inactive | inactive | inactive | inactive | 
CN(C)C(=O)Oc1cc(OC(=O)N(C)C)cc(C(O)CNC(C)(C)C)c1 (stereo not drawn) | inactive | inactive | inactive | -1.56% (inactive) | inactive | inactive | inactive |  | inactive | inactive | inactive |  | inactive | inactive | inactive | inactive | inactive | inactive | inactive | 
Clc1nc(Cl)nc(Nc2ccccc2Cl)n1 | inactive | inactive | inactive | 11.5% (inactive) | inactive | inactive | inactive |  | inactive | inactive | inactive | inactive | inactive | inactive | inactive |  | inactive | inactive | inactive | 
C(COCC1CO1)OCC1CO1 (stereo not drawn) | inactive | inactive | inactive |  | inactive | inactive | inactive | inactive | inactive | inactive | inactive | inactive | inactive | inactive | inactive | inactive | inactive | inactive | inactive | inactive
N#CC(Br)(Br)C(N)=O | inactive | inactive | inactive | -10% (inactive) | inactive |  | inactive |  | inactive | inactive | inactive | inactive | inactive | inactive | inactive | inactive | inactive | inactive |  | 
CC(C)(C)c1cc(O)ccc1O | inactive |  | inactive |  | inactive | inactive | inactive | inactive | inactive | inactive | inactive | inactive | inactive |  | inactive | inactive | inactive | inactive | inactive | 
ClC1=C(Cl)C2(Cl)C(CBr)CC1(Cl)C2(Cl)Cl (stereo not drawn) | 54.9 µM (active) and inactive | 43.6 µM (active) and inactive | inactive | -5.43% (inactive) |  | inactive | inactive | inactive | inactive | 54.9 µM (active) and inactive | inactive | inactive | inactive | 49 µM (active) and inactive | 43.6 µM (active) and inactive |  | inactive | inactive | inactive | inactive
